# “And” between values parts separate entries of the source, which are not always exact repeats. Equal entries are not always repeated. Inconclusive results are not listed. A call without a number means that no potency is given here. The source made the active and inactive calls. Unless noted, calls come from the whole dose curve.
# Assays:
# [1] = molecular target: Estrogen receptor (Homo sapiens) (UniProt P03372); experiment: qHTS assay for small molecule agonists of estrogen receptor alpha signaling (AID 588514); note: nearly all actives have a fitted effect of over 70% in size; note: potency is the fitted concentration of half-maximal effect
# Method in brief: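 Fluorescence from CCF4 cleavage reports ER-alpha-driven beta-lactamase expression in HEK 293 cells treated 18 hrs at 37 C. Data normalized to 17-beta-estradiol (20 nM) and DMSO, fitted to Hill equation.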
# [2] = molecular target: Androgen receptor (Homo sapiens) (UniProt P10275); experiment: qHTS assay for small molecule agonists of androgen receptor signaling (AID 588515; active = well fitted curve in the direction sought with a large enough effect in the signal ratio, with a control signal flat; the % refers to the signal ratio); conditions: AR-UAS-bla HEK293, beta-lactamase ratio, agonist 16 h; stronger effect = higher value
# Description: NIH Chemical Genomics Center [NCGC] U.S. Environmental Protection Agency [EPA] National Institutes of Environmental Health Sciences [NIEHS] National Toxicology Program [NTP] NCGC Assay Overview Androgen receptor (AR), located at chromosome Xq11-12, is an important member of nuclear hormone receptors. AR signaling plays a critical role in AR-dependent prostate cancer and other androgen related diseases. Considerable attention has been given in the past decades to the possibility of some of environmental chemicals which may contribute the endocrine disruption. Therefore, it is important to understand the effect of environmental chemicals in AR signaling pathway.
# NCGC Assay Protocol Summary Using a beta-lactamase reporter-gene under control of the AR response element, a cell-based assay [GeneBLAzer AR-UAS-bla-GripTite assay developed by Invitrogen] was used to measure AR ligands signaling. AR-UAS-bla-GripTite HEK 293 cells were used with assay medium containing 10% dialyzed FBS, 0.1 mM NEAA and 1 mM sodium pyruvate. The assay was performed in clear bottom black Greiner 1536-well plates. R1881, a synthetic androgen agonist, was used as a positive control in the screen. Library compounds were measured for their ability to stimulate the reporter gene activity. Compounds were screened in a titration series in 1536-well format. The fluorescence intensity (405 nm excitation, 460/530 nm emission) was measured using an EnVision plate reader. Data was normalized relative to R1881 control (30 nM, 100%), and DMSO only wells (basal, 0%). Concentration-response titration points for each compound were fitted to the Hill equation yielding concentrations of half-maximal stimulation (EC50) and maximal response (efficacy) values. qHTS protocol for AR beta-lactamase assay in agonist mode [Step] [Parameter] [Value] [Description] 1. Reagent; 6 uL; 2000 cells/well 2. Incubation; 37 C for 5 hrs 3. Compounds; 23 nL; 0.59 nM to 92 uM 4. Controls (R1881); 23 nL, - Dose response, start 3.83uM, 1:3 dilutions with duplicates in one column - Final concentrations of 30 and 20nM in two columns 5. Incubation; 37 C for 16 hrs 6. Detection reagent; 1 uL of CCF4-dye 7. Incubation; RT for 2 hrs 8. Detection; Fluorescence; Envision plate reader
# [3] = molecular target: Androgen receptor (Homo sapiens) (UniProt P10275); experiment: qHTS assay for small molecule antagonists of androgen receptor signaling (AID 588516; active = well fitted curve in the direction sought with a large enough effect in the signal ratio, with a control signal flat, not every such curve was filed as active; the % refers to the signal ratio; note: potency is the fitted concentration of half-maximal effect)
# Method in brief: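 Compounds tested in titration against 10 nM R1881 in AR-responsive bla reporter HEK 293 cells; CCF4 fluorescence (460/530 nm) after 16 h exposure gave IC50 and efficacy.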
# [4] = molecular target: Bile acid receptor (Homo sapiens) (UniProt Q96RI1); experiment: qHTS assay for small molecule antagonists of farnesoid X receptor signaling (AID 588526)
# Method in brief: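 Concentration-response titrations were fitted to the Hill equation for half-maximal inhibition and maximal response, with data normalised to 50 uM chenodeoxycholic acid and DMSO control wells. Cells: FXR-UAS-bla HEK293T, dialyzed FBS.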
# [5] = molecular target: Glucocorticoid receptor (Homo sapiens) (UniProt P04150); experiment: qHTS assay for small molecule agonists of glucocorticoid receptor signaling (AID 588532; active = well fitted curve in the direction sought with a large enough effect in the signal ratio, with a control signal flat; the % refers to the signal ratio); conditions: HeLa MMTV-bla, beta-lactamase ratio, agonist, 18 h; stronger effect = higher value; percent of dexamethasone control, DMSO zero
# Method in brief: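 Stimulation of a glucocorticoid response element-driven beta-lactamase gene was measured in HeLa cells. Responses were scaled between DMSO basal and 0.1 uM dexamethasone, then fitted for half-maximal stimulation.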
# [6] = molecular target: Glucocorticoid receptor (Homo sapiens) (UniProt P04150); experiment: qHTS assay for small molecule antagonists of glucocorticoid receptor signaling (AID 588533; active = well fitted inhibition curve with a large enough effect in the signal ratio, with a control signal flat, not every such curve was filed as active; the % refers to the signal ratio;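 note: cells stimulated with 2 nM dexamethasone as agonist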)
# Method in brief: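 Antagonist-mode qHTS: compound titrations added to GRE-bla HeLa cells, then dexamethasone 2 nM final; 18 h, 37 C. CCF4 FRET fluorescence normalized to dexamethasone and DMSO; IC50 from Hill fit.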
# [7] = molecular target: Peroxisome proliferator-activated receptor gamma (Homo sapiens) (UniProt P37231); experiment: qHTS assay for small molecule antagonists of peroxisome proliferator-activated receptor gamma signaling (AID 588537; active = well fitted inhibition curve with a large enough effect in the signal ratio, with a control signal flat, not every such curve was filed as active; the % refers to the signal ratio; note: potency is the fitted concentration of half-maximal effect)
# Method in brief: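 HEK293 cells, PPAR-gamma-UAS-bla, 3000/well. Pre-incubation 6-6.5 h, 37 C. Compound titration with rosiglitazone 50 nM final, 16 h. CCF4 dye, 2 h RT, dual-emission fluorescence.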
# [8] = qHTS assay for small molecule antagonists of peroxisome proliferator-activated receptor delta signaling (AID 588535; active = well fitted inhibition curve with a large enough effect in the signal ratio, with a control signal flat, not every such curve was filed as active; the % refers to the signal ratio;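 for max response: cells co-treated with a PPAR-delta agonist as stimulator during compound exposure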); conditions: HEK293T PPARd-UAS-bla, beta-lactamase FRET ratio, 18 h; 460 nm channel
# Method in brief: (§1)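 Compounds tested in titration on PPAR-delta-UAS-bla HEK293T cells grown in charcoal/dextran-stripped serum (2%); beta-lactamase activity read via CCF4 emission at 460 and 530 nm.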
# [9] = molecular target: Peroxisome proliferator-activated receptor delta (Homo sapiens) (UniProt Q03181); experiment: as above
# Method in brief: as §1
# [10] = molecular target: DNA dC->dU-editing enzyme APOBEC-3G (Homo sapiens) (UniProt Q9HC16); experiment: qHTS for inhibitors of Vif-A3G interactions: Validation (AID 588379; active = well fitted inhibition curve with a large enough effect)
# Method in brief: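 Yellow fluorescence (Ex 488, Em 500-530) of Vif-coexpressing HeLa A3G-eYFP cells, scanned by Acumen cytometer, reports blocked A3G degradation. Cells plated at 700/well overnight at 37 deg C before compound addition, then a further overnight compound incubation at 37 deg C.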
# Sequence of Glucocorticoid receptor (Homo sapiens) (P04150 whole entry, looked up): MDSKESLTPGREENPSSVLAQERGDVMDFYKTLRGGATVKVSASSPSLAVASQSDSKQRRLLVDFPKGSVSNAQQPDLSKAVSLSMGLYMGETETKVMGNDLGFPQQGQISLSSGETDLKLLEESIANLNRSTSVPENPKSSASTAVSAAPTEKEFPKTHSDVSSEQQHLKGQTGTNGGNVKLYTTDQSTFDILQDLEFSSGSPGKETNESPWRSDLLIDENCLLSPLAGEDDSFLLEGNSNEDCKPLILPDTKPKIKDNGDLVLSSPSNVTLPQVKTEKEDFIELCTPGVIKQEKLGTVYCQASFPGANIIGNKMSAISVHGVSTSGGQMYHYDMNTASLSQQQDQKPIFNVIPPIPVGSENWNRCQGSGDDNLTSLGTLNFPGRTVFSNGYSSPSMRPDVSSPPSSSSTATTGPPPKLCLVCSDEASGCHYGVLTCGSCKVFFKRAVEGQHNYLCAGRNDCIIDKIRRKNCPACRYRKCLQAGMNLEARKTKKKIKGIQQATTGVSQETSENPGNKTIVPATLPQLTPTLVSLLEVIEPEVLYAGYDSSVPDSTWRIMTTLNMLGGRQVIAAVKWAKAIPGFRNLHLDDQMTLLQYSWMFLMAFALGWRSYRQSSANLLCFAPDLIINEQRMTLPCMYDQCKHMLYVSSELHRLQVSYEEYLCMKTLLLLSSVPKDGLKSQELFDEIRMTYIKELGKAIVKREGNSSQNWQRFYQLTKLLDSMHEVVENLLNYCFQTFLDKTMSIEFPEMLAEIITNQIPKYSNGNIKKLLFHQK
# Sequence of Estrogen receptor (Homo sapiens) (P03372 whole entry, looked up): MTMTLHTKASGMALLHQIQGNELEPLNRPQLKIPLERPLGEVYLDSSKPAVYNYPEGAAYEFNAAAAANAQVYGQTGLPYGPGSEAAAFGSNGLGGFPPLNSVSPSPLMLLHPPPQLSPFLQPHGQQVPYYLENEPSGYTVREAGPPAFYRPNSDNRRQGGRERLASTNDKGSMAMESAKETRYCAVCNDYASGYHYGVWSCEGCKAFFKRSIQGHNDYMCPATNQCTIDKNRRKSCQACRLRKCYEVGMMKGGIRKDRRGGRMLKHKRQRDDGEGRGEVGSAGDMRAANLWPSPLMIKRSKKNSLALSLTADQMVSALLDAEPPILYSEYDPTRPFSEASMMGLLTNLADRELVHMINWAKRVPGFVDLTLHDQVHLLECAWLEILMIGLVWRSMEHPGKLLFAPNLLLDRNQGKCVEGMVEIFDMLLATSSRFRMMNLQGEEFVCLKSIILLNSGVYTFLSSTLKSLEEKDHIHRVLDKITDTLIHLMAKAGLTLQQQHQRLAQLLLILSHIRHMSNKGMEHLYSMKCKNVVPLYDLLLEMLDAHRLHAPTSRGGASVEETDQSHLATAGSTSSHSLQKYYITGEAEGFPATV
# Sequence of Bile acid receptor (Homo sapiens) (Q96RI1 whole entry, looked up): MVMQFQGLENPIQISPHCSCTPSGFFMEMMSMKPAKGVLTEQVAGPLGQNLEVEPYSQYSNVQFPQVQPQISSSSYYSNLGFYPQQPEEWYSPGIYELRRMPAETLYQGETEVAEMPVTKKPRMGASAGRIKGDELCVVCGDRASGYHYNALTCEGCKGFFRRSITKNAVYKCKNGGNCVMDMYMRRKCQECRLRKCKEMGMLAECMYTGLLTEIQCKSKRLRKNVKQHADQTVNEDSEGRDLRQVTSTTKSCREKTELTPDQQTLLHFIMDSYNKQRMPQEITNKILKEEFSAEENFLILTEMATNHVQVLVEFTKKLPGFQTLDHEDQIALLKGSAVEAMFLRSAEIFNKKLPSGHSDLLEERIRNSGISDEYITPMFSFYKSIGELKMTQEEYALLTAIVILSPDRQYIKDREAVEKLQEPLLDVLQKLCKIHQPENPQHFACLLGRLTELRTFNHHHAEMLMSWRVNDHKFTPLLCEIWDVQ
# Sequence of DNA dC->dU-editing enzyme APOBEC-3G (Homo sapiens) (Q9HC16 whole entry, looked up): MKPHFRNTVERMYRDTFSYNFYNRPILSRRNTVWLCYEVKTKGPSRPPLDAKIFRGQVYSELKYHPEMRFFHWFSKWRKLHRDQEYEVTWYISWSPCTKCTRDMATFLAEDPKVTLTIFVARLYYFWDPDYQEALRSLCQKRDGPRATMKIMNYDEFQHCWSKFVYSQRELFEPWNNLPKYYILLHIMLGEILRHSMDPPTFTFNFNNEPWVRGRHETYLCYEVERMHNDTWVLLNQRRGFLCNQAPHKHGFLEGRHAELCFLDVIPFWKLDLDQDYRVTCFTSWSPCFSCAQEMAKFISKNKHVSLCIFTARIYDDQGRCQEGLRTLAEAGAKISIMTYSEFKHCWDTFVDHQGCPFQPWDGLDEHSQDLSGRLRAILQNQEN
# Sequence of Peroxisome proliferator-activated receptor delta (Homo sapiens) (Q03181 whole entry, looked up): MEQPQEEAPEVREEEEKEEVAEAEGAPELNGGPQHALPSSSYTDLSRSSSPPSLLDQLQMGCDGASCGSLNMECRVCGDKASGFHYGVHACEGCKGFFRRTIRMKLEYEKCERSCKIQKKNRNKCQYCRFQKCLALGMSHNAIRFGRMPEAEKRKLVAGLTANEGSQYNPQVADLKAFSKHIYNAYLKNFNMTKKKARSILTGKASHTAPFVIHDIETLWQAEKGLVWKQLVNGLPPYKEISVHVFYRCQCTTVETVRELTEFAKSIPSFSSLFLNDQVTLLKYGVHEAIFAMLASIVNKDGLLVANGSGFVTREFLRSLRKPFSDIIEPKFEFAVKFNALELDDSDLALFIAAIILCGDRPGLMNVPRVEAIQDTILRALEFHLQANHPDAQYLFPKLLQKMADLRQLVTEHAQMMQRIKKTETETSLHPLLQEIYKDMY
# Sequence of Peroxisome proliferator-activated receptor gamma (Homo sapiens) (P37231 whole entry, looked up): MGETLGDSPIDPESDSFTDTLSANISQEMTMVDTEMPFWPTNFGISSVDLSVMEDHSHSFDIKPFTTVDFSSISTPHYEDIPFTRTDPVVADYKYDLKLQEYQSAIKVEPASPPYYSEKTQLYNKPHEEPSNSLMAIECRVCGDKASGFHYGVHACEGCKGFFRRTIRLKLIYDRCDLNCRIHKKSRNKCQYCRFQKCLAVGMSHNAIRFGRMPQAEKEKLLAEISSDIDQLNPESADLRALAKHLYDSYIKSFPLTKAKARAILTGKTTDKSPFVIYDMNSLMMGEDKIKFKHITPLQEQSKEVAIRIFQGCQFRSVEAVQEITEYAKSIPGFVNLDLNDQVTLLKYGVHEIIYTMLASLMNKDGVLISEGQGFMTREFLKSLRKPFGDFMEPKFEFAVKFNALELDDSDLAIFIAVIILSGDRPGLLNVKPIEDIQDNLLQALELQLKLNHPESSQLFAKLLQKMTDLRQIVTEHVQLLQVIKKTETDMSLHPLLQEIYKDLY
# Sequence of Androgen receptor (Homo sapiens) (P10275 whole entry, looked up): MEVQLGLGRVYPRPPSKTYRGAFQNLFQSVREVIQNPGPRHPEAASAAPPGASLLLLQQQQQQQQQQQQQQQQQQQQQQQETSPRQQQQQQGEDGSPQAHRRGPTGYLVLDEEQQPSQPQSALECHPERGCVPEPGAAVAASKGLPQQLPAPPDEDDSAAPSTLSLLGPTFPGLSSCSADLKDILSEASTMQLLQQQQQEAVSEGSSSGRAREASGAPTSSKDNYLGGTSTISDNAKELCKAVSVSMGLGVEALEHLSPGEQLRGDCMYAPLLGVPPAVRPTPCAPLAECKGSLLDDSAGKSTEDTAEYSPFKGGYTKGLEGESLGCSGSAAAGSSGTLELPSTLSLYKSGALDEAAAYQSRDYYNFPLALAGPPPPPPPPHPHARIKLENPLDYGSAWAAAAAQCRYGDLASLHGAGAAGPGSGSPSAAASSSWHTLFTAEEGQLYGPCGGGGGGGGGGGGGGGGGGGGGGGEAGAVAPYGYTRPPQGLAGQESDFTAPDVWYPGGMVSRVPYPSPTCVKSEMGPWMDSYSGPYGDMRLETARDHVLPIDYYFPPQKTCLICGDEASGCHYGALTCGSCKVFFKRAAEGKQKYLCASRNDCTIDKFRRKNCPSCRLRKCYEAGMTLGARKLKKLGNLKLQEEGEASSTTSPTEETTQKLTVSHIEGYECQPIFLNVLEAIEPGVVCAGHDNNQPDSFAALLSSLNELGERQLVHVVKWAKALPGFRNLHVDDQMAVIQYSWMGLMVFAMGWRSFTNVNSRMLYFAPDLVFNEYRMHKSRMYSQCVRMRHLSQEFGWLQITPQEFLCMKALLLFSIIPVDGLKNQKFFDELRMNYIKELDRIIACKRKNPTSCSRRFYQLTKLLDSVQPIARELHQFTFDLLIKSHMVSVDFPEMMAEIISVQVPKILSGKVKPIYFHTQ
compound,measurement,setting,value
CCOc1ccc(NC(C)=O)cc1,Potency,[1],inactive
same,activation,[2],13.2% (inactive) and 14.9% (inactive)
same,Potency,[3],inactive
same,outcome,[4],inactive
same,activation,[5],0.725% (inactive)
same,outcome,[6],inactive
same,Potency,[7],inactive
NC(=O)c1ccccc1O,Potency,[1],inactive
same,activation,[5],9.52% (inactive)
same,outcome,[6],inactive
same,max response,[8],7.67%
same,outcome,[9],inactive
CO[C@]12C[C@@H](COC(=O)c3cncc(Br)c3)CN(C)[C@@H]1Cc1cn(C)c3cccc2c13,outcome,[10],inactive
C#C[C@]1(O)CC[C@H]2[C@@H]3CCC4=Cc5oncc5C[C@]4(C)[C@H]3CC[C@@]21C,Potency,[1],3.16 µM (active)
same,activation,[5],-5.91% (inactive)
Oc1c(Cl)cc(Cl)c(Cl)c1Cc1c(O)c(Cl)cc(Cl)c1Cl,activation,[5],-7.2% (inactive) and -4.02% (inactive)
CN1CCC[C@@H]1CCO[C@](C)(c1ccccc1)c1ccc(Cl)cc1,outcome,[10],inactive
CCOc1ccccc1C(N)=O,Potency,[1],inactive
same,activation,[2],-4.07% (inactive)
same,outcome,[4],inactive
same,activation,[5],-1.86% (inactive)
same,outcome,[6],inactive
same,max response,[8],-16.5%
same,outcome,[9],inactive
same,Potency,[7],inactive
CCCN(CCC)S(=O)(=O)c1ccc(C(=O)O)cc1,activation,[2],-5.06% (inactive) and 5.71% (inactive)
same,Potency,[3],inactive
same,outcome,[4],inactive
same,activation,[5],0.219% (inactive) and 1.81% (inactive)
same,outcome,[6],inactive
same,max response,[8],32.2% and 48.9%
same,outcome,[9],inactive
same,Potency,[7],inactive
CN(C)C(=O)Nc1ccc(Cl)c(Cl)c1,Potency,[1],inactive
same,activation,[2],0.958% (inactive)
same,Potency,[3],inactive
same,activation,[5],-4.05% (inactive)
same,outcome,[6],inactive
same,max response,[8],4.49%
same,outcome,[9],inactive
same,Potency,[7],inactive
Cc1ncc(CO)c(C=O)c1O,outcome,[10],inactive
O=C(O)c1ccc(S(=O)(=O)N(Cl)Cl)cc1,Potency,[1],inactive
same,outcome,[4],inactive
same,outcome,[6],inactive
same,Potency,[7],inactive
NCCNc1cccc2ccccc12,activation,[2],6.42% (inactive)
same,Potency,[3],39.8 µM (active)
same,activation,[5],3.88% (inactive) and -4.01% (inactive)
same,outcome,[6],inactive
same,max response,[8],22%
same,outcome,[9],inactive
same,Potency,[7],39.8 µM (active)

# Reference: PubChem BioAssay (NCATS)
